Laboratory results taken from PubChem BioAssay (NCI).
Compounds without any hit were thinned out: in the full panel of roughly 83,000, 20% have a hit.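 How to read the values: 0–100, growth inhibition (40 = 60% inhibited); 0, no net growth; -100 to 0, cell death (-40 = 40% of starting cells died; -100 = all dead).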 The source made the active and inactive calls. Rule for the calls: active = growth percent below 10; inactive = the rest.

What follows are molecules tested on HL-60(TB) leukemia (assay: NCI-60 one-dose screen, 48 h (100 = growth as untreated, 0 = no growth, -100 = all killed)). Settings: 10 µM unless noted.

Q: With `O=C1Nc2cc(Cl)ccc2/C1=C/c1cccc(OCc2ccccn2)c1` as the molecule, how does the growth read?
A: The growth was -9.79% (active).

Q: `COc1cc(/C=C/C(=O)c2ccc(S(=O)(=O)NCCNc3nc(N(C)C)nc(N4CCOCC4)n3)cc2)cc(OC)c1OC` was tested. Which growth did it give?
A: The growth was -64.8% (active).

Q: For `COc1c(F)ccc(C(=O)Nc2ccc3nc(NC(=O)C4CCCN(S(=O)(=O)c5cccc(Br)c5)C4)sc3c2)c1F` (stereo unspecified), which growth is on record?
A: Its growth is 80.6% (inactive).

Q: How did the growth turn out when `O=c1oc2ccc(Br)cc2cc1C1=CSc2nc3sc4c(c3c(=O)n2N=C1)CCCC4` was run?
A: The growth was 45.4% (inactive).

Q: For `Cc1c(C(=O)NNC(=O)c2ccc(Cl)cc2)nnn1-c1ccc(Br)cc1`, which growth is on record?
A: Its growth is 102% (inactive).

Q: Which growth does the source give for `CC1=C(C(=O)OCc2ccccc2)C(c2ccc(N(C)C)cc2)n2c(nc3ccccc32)N1` (stereo unspecified) here?
A: The growth was 73.7% (inactive).
